Consider 59 compounds from ChEMBL document CHEMBL1201862, “PubChem BioAssay data set” (2004).

The structures appear in SMILES notation. The whole screen tested about 400,000 compounds, of which about 2,100 (0.53%) were called active. Another 14% or so got no clear call; they are omitted. The rule behind the calls is not given here. Only a selection was taken, and actives are over-represented in it overall.

Sequence of Ataxin-2 (Homo sapiens) (Q99700 whole entry): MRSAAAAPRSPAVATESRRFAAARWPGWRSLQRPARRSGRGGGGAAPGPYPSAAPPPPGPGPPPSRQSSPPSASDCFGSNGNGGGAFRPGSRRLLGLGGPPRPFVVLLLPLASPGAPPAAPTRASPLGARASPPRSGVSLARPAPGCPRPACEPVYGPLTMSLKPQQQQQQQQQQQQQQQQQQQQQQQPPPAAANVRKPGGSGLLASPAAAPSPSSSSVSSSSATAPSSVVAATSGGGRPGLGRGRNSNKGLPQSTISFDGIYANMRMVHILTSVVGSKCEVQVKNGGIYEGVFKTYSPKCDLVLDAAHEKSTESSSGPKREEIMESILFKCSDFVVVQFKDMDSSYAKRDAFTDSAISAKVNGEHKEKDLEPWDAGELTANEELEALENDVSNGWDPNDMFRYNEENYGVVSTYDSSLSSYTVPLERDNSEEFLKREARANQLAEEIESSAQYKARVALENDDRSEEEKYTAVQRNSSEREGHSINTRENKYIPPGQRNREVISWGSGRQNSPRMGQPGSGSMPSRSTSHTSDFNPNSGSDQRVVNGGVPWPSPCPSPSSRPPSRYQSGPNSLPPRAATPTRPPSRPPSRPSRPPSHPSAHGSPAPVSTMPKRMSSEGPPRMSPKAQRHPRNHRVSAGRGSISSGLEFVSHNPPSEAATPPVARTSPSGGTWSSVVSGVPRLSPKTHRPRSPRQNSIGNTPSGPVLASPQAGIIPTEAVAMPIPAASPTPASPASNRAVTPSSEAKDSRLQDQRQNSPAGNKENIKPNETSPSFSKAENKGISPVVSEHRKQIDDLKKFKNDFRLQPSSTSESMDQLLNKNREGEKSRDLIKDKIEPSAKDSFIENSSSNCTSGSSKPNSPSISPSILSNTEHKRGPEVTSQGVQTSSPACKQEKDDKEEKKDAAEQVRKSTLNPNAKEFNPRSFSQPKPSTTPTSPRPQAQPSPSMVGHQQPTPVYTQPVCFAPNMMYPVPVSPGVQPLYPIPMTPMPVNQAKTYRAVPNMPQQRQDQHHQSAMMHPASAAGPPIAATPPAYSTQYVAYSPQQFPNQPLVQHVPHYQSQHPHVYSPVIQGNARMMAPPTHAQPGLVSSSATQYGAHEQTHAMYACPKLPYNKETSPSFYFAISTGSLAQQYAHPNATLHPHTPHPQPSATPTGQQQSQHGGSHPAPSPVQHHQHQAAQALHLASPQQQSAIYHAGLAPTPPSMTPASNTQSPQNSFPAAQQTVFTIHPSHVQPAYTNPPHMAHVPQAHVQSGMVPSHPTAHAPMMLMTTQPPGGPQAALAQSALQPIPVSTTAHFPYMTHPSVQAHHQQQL

This assay addresses Ataxin-2 (Homo sapiens) (UniProt Q99700). Nature of the assay: qHTS for Inhibitors of ATXN expression. The assay is classed as functional. For orientation: Quantitative high-throughput screening tests each substance at several concentrations.
Turning to `C[C@@H]1C(c2cccc(Cl)c2)=NN(c2ccc(Br)cc2)[C@H]1C(=O)N1CCOC1=O`, the Potency result was “inactive”.
Turning to `Cc1ccc(CN2C(=O)CCC2C(=O)N2CCN(c3ccccc3)CC2)cc1` (centres undefined), the Potency result is “inactive”.
With `COC(=O)C1CCN(C(=O)c2cc3c(=O)n4cccc(C)c4nc3n2Cc2ccccc2)CC1` the entry was “inactive”; with `COc1ccc(N2CCN(C(=O)c3ccc(Cn4c(=S)[nH]c5ccc(N6CCOCC6)cc5c4=O)cc3)CC2)cc1`, “inactive”.
For the compound `Cc1ccc(O)c(C(=O)c2cc(C#N)c(=O)n(-c3nccs3)c2)c1`, the Potency entry was “inactive”.
Turning to `O=C(NCc1cccc(C(F)(F)F)c1)c1cccc2c1C(=O)c1ccc(N3CCC(Cc4ccccc4)CC3)cc1S2(=O)=O`, the Potency entry was “inactive”.
The same measure for `Cc1cc(C)cc(NC(=O)COC(=O)[C@@H](NC(=O)c2ccco2)C(C)C)c1`: “inactive”; for `Cc1ccc(Cl)cc1NC(=O)c1ccccn1`: “inactive”; for `Cc1nn(C)c(C)c1N1C(=O)c2cccc3c(Br)ccc(c23)C1=O`: “inactive”.
For `Nc1cc(-c2ccccc2)nn1Cc1ccccc1`, the Potency entry was “inactive”.
With `Fc1ccc(-c2cc(C(F)(F)C(F)F)n[nH]2)cc1` the entry was “inactive”.
Turning to `Cn1nnnc1SCC1=C(C(=O)O)N2C(=O)C(NC(=O)Cn3nc(C(F)F)cc3C3CC3)C2SC1` (centres undefined), the Potency result was “inactive”.
As for `Brc1ccc2nc(-c3cccs3)c(NCC3CCCO3)n2c1` (centres undefined), the Potency result was “inactive”.
As for `NC(=O)c1ccc(NC(=O)c2cc(S(=O)(=O)N3CCCCC3)ccc2N2CCOCC2)cc1`, the Potency result is “inactive”.
Consider `O=C1C=C(N(CCO)Cc2ccccc2)c2ccccc2C1=O`, for which the Potency is 29.9 µM (active).
With `CCCCCn1cc[n+](-c2nc3ccccc3nc2[N-]S(=O)(=O)c2ccccc2)c1`, the Potency result was “inactive”.
As to `CNC(=O)OCc1nc(SSC(C)(C)C)n(C)c1COC(=O)NC`, the Potency was 23.8 µM (active).
As to `Cn1c2ccccc2c2cc(C(=O)NNC(=O)CCl)sc21`, the Potency was 15 µM (active).
On to `Cc1ccn2cc(-c3cc4ccccc4oc3=O)nc2c1`, for which the Potency result is “inactive”.
Regarding `COc1ccc(C2C3=C(CCCC3=O)N(CC(=O)O)C3=C2C(=O)CCC3)cc1`, the Potency entry was “inactive”.
On to `OC(CNc1ccccc1)Cn1ccc2ccccc21` (centres undefined), for which the Potency result was “inactive”.
The same measure for `Nc1c(C(=O)NCCN2CCOCC2)c2nc3ccccc3nc2n1CCc1ccccc1F`: “inactive”; for `CC1=C(C(=O)N2CCCCCC2)CC(CC(=O)NCCCCc2ccccc2)C(=O)N1Cc1ccccc1` (centres undefined): 35.5 µM (active).
As for `Cc1nc(Cl)c(C(=O)NCc2ccccc2)c(C)c1Cl`, the Potency entry was “inactive”.
Consider `Cc1ccc(C)c(N2CCN(C(=O)CCC(=O)Nc3ccc4nc(N5CCCCC5)cc(C)c4c3)CC2)c1`, for which the Potency entry is “inactive”.
Turning to `COCOCCn1cc(CN2CCS(=O)(=O)N(Cc3ccc(-c4ccc(Cl)c(Cl)c4)cc3)C(C)C2=O)nn1` (centres undefined), the Potency is 22.4 µM (active).
Consider `CCC(C(=O)NCCc1ccccc1OC)n1nc(C)c2c(C)n(-c3ccccc3)nc2c1=O` (centres undefined), for which the Potency entry was “inactive”.
For `CCn1nc(NC(=O)Cc2ccc(OC)cc2)c2cc3cccc(C)c3nc21`, the Potency entry was “inactive”.
Consider `CCCCc1c(-c2ccccc2)ncn1CCc1ccccc1OC`, for which the Potency was 35.5 µM (active).
For `COCc1cc(C)nc2sc(C(=O)Nc3ccccc3OC)c(N)c12`, the Potency result was “inactive”.
Turning to `CN(C)CCNc1ncnc2c1sc1nc(-c3ccccc3)c3c(c12)CCCC3`, the Potency is 25.1 µM (active).
In the case of `C/C(=N\NC(=O)c1c[nH]c2ccccc12)c1ccccn1`, the Potency result is “inactive”.
On to `Cc1ccc(C)c(OCCn2nnc3ccccc32)c1`, for which the Potency entry is “inactive”.
For `NC(=O)CC(NC(=O)Cc1ccc(Br)cc1)c1ccc(NC2CC3CCC2C3)c([N+](=O)[O-])c1` (centres undefined), the Potency was 25.1 µM (active).
`COc1ccc(N2C(=O)/C(=C\NNS(=O)(=O)c3ccc(C)cc3)c3ccccc3C2=O)cc1OC`: the Potency entry was “inactive”.
Turning to `O=C(NCc1ccccn1)c1cc2ccccn2n1`, the Potency entry was “inactive”.
With `O=C(Nc1ccccc1)c1ncoc1-c1ccc(Cl)cc1`, the Potency result is “inactive”.
As for `O=C(Nc1nc2n(n1)C(c1ccccc1)C=C(c1ccccc1)N2)c1ccccc1` (centres undefined), the Potency entry is “inactive”.
The same measure for `C#CCN1C(=O)S/C(=C\c2cc3c(cc2OC)OCO3)C1=O`: “inactive”.
Consider `Cc1ccc(Cl)c(NC(=O)COC(=O)c2ccccc2C(=O)c2ccc(Cl)c([N+](=O)[O-])c2)c1Cl`, for which the Potency is 20 µM (active).
With `COc1ccc(CN(C)CC(O)COc2ccc(-c3ccccc3)cc2)cc1OC` (centres undefined), the Potency was 11.2 µM (active).
Consider `COc1ccccc1/C=C/C1(C(=O)NC2CCCC2)CC(=O)N1c1ccc(F)cc1` (centres undefined), for which the Potency is 14.1 µM (active).
`O=[N+]([O-])c1ccc(C2NS(=O)(=O)N=C3CCCCCN32)cc1` (centres undefined): the Potency entry was “inactive”.
As for `CN(C)/C=N/C(=S)Nc1ccc(Cl)cc1`, the Potency result was “inactive”.
As for `CCC(=C(c1ccc(OC)cc1)c1ccc(OC)cc1)c1cn(CC(O)CN2CCN(C)CC2)c2ccccc12` (centres undefined), the Potency was 39.8 µM (active).
Regarding `O=C(O)c1c2c(nc3ccc(Cl)cc13)CCC2`, the Potency result was “inactive”.
As for `Cc1c(NC(=O)Nc2ccc(Cl)c(Cl)c2)sc(=S)n1C`, the Potency was 39.8 µM (active).
The same measure for `COc1ccc2cc(-c3cc(C(=O)OCC(=O)NC4CCS(=O)(=O)C4)c4ccccc4n3)ccc2c1` (centres undefined): “inactive”; for `CCOC(=O)c1cc2c(=O)n3ccccc3nc2n(Cc2ccco2)/c1=N/C(=O)c1ccc(OC)cc1OC`: “inactive”.
As for `Cn1c(=O)oc2cc(S(=O)(=O)N3CCCC3)ccc21`, the Potency entry was “inactive”.
As to `Cc1ccc(C2CC(=O)Nc3cc4c(cc32)OCCO4)cc1` (centres undefined), the Potency entry was “inactive”.
With `CN1CCN(C(=O)/C=C/c2ccc([N+](=O)[O-])o2)CC1`, the Potency was 8.91 µM (active).
On to `Cc1ccc(S(=O)(=O)NN2C(=O)c3ccccc3NC2c2ccccc2)cc1` (centres undefined), for which the Potency was 35.5 µM (active).
With `CCOc1ccc2nc(N3CCCN(C(=O)Nc4ccccc4C)CC3)c(C#N)cc2c1` the entry was “inactive”; with `Cc1ccc2nc3c(cc2c1)c(NC(=O)c1ccco1)nn3CC(C)C`, “inactive”.
Consider `CC(C)(C)C(=O)/C(=C/c1ccncc1)n1cncn1`, for which the Potency is 20 µM (active).
With `COc1ccc(-c2coc3cc4oc(=O)c5ccccc5c4cc23)cc1F`, the Potency was 8.91 µM (active).
In the case of `CC1CCc2cc(F)ccc2N1C(=O)CCl` (centres undefined), the Potency is 29.9 µM (active).
On to `O=C(CCCCl)Oc1ccc2cc(-c3ccc4ccccc4n3)c(=O)oc2c1`, for which the Potency entry was “inactive”.
